According to PubChem BioAssay (Tox21):
“And” between values parts separate entries of the source, which are not always exact repeats. Equal entries are not always repeated. Inconclusive results are not listed. Where a call stands in place of a potency, no number is given. The source made the active and inactive calls. Unless noted, calls follow the shape of the dose curve; as a rule, active = well fitted curve in the direction sought with a large enough effect in the repeat runs; inconclusive = weak or mixed curves; inactive = no such curve, though single readings can be large; an effect the other way counts as inactive or inconclusive.

What was measured:
[1] = qHTS assay to identify aromatase inhibitors - cell viability counter screen (AID 743084);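 also: cells stimulated with testosterone during compound exposure; nearly all actives have a fitted effect of over 55% in size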
[2] = molecular target: Aryl hydrocarbon receptor (Homo sapiens) (UniProt P35869); assay: qHTS assay to identify small molecule that activate the aryl hydrocarbon receptor (AhR) signaling pathway (AID 743085); also: nearly all actives have a fitted effect of over 15% in size; also: potency is read from the fitted curve at half-maximal effect;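 as to activation: HG2L7.5c1 human HepG2 liver cells with stably integrated DRE-driven firefly reporter; series mostly up to about 70 µM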
Chain of Aryl hydrocarbon receptor (Homo sapiens) (P35869 whole entry, looked up): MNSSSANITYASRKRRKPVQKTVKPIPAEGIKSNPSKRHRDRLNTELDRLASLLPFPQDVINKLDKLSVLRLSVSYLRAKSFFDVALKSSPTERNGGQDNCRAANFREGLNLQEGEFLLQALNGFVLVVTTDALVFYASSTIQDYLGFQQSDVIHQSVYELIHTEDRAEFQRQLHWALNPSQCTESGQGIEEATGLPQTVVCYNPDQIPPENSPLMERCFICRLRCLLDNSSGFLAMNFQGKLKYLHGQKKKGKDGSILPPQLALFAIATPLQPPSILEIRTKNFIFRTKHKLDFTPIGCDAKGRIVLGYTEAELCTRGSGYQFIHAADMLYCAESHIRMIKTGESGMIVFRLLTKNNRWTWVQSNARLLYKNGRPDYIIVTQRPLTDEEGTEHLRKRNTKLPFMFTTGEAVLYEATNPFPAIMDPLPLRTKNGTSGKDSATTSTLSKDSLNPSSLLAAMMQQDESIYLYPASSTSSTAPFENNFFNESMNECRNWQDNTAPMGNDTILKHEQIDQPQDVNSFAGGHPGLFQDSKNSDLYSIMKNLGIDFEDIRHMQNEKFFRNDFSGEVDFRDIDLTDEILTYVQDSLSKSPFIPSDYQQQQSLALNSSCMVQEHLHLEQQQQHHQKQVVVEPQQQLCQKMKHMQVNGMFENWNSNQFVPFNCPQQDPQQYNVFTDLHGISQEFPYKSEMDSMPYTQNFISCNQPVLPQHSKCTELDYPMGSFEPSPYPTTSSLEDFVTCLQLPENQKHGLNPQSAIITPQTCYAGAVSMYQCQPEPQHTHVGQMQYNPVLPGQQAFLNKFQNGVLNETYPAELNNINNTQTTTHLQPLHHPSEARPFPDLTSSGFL
Summary of the method: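 Measured in HG2L7.5c1 cells: CellTiter-Fluor signal (30 min incubation, 37C) for viability, then luciferase luminescence (30 min, room temperature). Compound contact time was 24 h at 37C, following a 5 h pre-incubation.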

[3] = qHTS assay to identify small molecule that activate the aryl hydrocarbon receptor (AhR) signaling pathway - cell viability counter screen (AID 743086);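 also: HepG2 liver cells carrying the AhR DRE luciferase reporter; series mostly up to about 70 µM; nearly all actives have a fitted effect of over 45% in size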
Summary of the method: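 HepG2-AhR-luc (HG2L7.5c1) cells, 4000/well, treated 24 h at 37 C with compound; viability measured as CellTiter-Fluor fluorescence after 30 min in the same wells as the luciferase read.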

[4] = molecular target: Peroxisome proliferator-activated receptor gamma (Homo sapiens) (UniProt P37231); assay: qHTS assay to identify small molecule agonists of the peroxisome proliferator-activated receptor gamma (PPARg) signaling pathway (AID 743094; active = well fitted activation curve with a large enough effect in the signal ratio in the repeat runs, not every such curve was filed as active; the % refers to the signal ratio)
Chain of Peroxisome proliferator-activated receptor gamma (Homo sapiens) (P37231 whole entry, looked up): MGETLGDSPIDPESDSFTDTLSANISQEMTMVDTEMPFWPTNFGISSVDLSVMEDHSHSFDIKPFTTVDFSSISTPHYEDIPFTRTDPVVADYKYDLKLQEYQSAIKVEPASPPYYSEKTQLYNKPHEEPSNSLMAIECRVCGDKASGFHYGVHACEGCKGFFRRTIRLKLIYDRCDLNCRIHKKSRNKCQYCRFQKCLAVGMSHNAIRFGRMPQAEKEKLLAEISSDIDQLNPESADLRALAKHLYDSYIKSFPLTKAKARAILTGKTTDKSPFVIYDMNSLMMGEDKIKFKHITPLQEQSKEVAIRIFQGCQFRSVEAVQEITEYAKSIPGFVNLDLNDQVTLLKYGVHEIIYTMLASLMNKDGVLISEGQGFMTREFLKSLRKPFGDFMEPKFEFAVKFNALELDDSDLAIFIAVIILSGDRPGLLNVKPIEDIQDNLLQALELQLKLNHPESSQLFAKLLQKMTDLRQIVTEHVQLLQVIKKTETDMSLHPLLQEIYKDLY
Summary of the method: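 Cell-based bla reporter, HEK293H background, PPARg-driven UAS. Pre-incubation 5 h, 37C, 5% CO2. Compound 17 h, 37C. Substrate 1 h RT; fluorescence.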

[5] = molecular target: Peroxisome proliferator-activated receptor gamma (Homo sapiens) (UniProt P37231); assay: qHTS assay to identify small molecule antagonists of the peroxisome proliferator-activated receptor gamma (PPARg) signaling pathway (AID 743191; calls by dose curve; also: series mostly up to about 63 µM; nearly all actives have a fitted effect of over 30% in size)
Summary of the method: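 GeneBLAzer PPARg UAS-bla HEK293H cells, 5 h post-plating, exposed to compounds 17 h at 37C. LiveBLAzer B/G FRET substrate added for 1 h at room temperature; beta-lactamase reporter read by fluorescence intensity.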

[6] = qHTS assay for small molecule agonists of the antioxidant response element (ARE) signaling pathway (AID 743202; active = well fitted activation curve with a large enough effect in the signal ratio in the repeat runs, not every such curve was filed as active; the % refers to the signal ratio; also: potency is read from the fitted curve at half-maximal effect)
Summary of the method: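 HepG2 ARE-bla cells; 16 h treatment at 37 C; FRET-based beta-lactamase fluorescence read after 2 h substrate incubation at room temperature.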

[7] = qHTS assay for small molecule agonists of the antioxidant response element (ARE) signaling pathway - cell viability counter screen (AID 743203; calls by dose curve; also: nearly all actives have a fitted effect of over 55% in size; also: potency is read from the fitted curve at half-maximal effect)
Summary of the method: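 Measured in the same wells as the beta-lactamase ARE reporter, this read-out is CellTiter-Glo luminescence from HepG2 ARE-bla cells given compounds for 16 hrs.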

[8] = qHTS assay for small molecule activators of the heat shock response signaling pathway - cell viability counter screen (AID 743209); also: nearly all actives have a fitted effect of over 50% in size; also: potency is read from the fitted curve at half-maximal effect
Summary of the method: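 Same-well multiplex: after 2.5 h room-temperature incubation with LiveBLAzer B/G substrate and fluorescence reading, CellTiter-Glo reagent was added to HSE-bla HeLa cells that had received compound for 5 h at 37 C; luminescence read after 30 min.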

[9] = qHTS assay for small molecule activators of the heat shock response signaling pathway (AID 743210; active = well fitted activation curve with a large enough effect in the signal ratio in the repeat runs, with a control signal flat, not every such curve was filed as active; the % refers to the signal ratio;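 also: HeLa cells with beta-lactamase reporter driven by heat shock elements; series mostly up to about 63 µM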)
Summary of the method: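 Following overnight attachment, HSE-bla HeLa cells received test compounds for 5 h at 37 C; beta-lactamase activity was then detected via FRET substrate fluorescence.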

[10] = qHTS assay to identify small molecule antagonists of the peroxisome proliferator-activated receptor gamma (PPARg) signaling pathway - cell viability counter screen (AID 743194); also: nearly all actives have a fitted effect of over 55% in size; also: potency is read from the fitted curve at half-maximal effect
Summary of the method: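 Cytotoxicity counter screen in PPARg-bla HEK293H cells, same wells as reporter assay. Compounds plus 50 nM rosiglitazone (final) for 17 h at 37 C, then viability read by CellTiter-Glo luminescence.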

Row | Compound | Potency [1] | Potency [2] | Potency [3] | Potency [4] | Potency [5] | Potency [6] | Potency [7] | Potency [8] | Potency [9] | Potency [10]
1 | C=Cc1ccccc1C=C | inactive | inactive | inactive | inactive | inactive | inactive | inactive | inactive | inactive | –
2 | Oc1c(I)cc(Cl)c2cccnc12 | inactive | 944 nM (active) and 61 µM (active) | inactive | inactive | – | – | 68.5 µM (active) | inactive | – | 4.36 µM (active) and 5.96 µM (active)
3 | COc1cc(C)ccc1O | inactive | inactive | inactive | inactive | inactive | inactive | inactive | inactive | inactive | –
4 | COC(C)=O | inactive | inactive | inactive | inactive | – | inactive | inactive | inactive | inactive | inactive
5 | O=C(O)CCN(C1(C(=O)NO)CCCC1)S(=O)(=O)c1ccc(Oc2ccc(F)cc2)cc1 | inactive | inactive | inactive | inactive | inactive | – | inactive | inactive | inactive | –
6 | CCCC(=O)OC(C)(C)Cc1ccccc1 | inactive | inactive | inactive | – | – | inactive | inactive | inactive | inactive | inactive
7 | CC(C)(C)c1ccc(C(O)CCCN2CCC(C(O)(c3ccccc3)c3ccccc3)CC2)cc1 (stereo not given) | inactive | inactive | inactive | inactive | – | – | 11.9 µM (active) | 21.1 µM (active) | – | –
8 | CC(C)(C)NSc1nc2ccccc2s1 | inactive | 27.8 µM (active) | inactive | – | inactive | 27.8 µM (active) | inactive | – | – | inactive
9 | C#C[C@]1(OC(C)=O)CC[C@H]2[C@@H]3CCC4=C[C@@H](OC(C)=O)CC[C@@H]4[C@H]3CC[C@@]21C | inactive | inactive | inactive | inactive | – | 26.6 µM (active) | inactive | – | inactive | –
10 | C[Si](Cl)(c1ccccc1)c1ccccc1 | inactive | inactive | inactive | inactive | – | – | inactive | inactive | inactive | –
11 | CCCCOC(=O)CC | inactive | inactive | inactive | – | inactive | inactive | inactive | inactive | inactive | –
12 | CC1=CCC(=C(C)C)CC1 | inactive | inactive | inactive | inactive | – | – | inactive | inactive | inactive | –
13 | Cc1ccc(C)cc1 | inactive | inactive | inactive | – | – | inactive | inactive | inactive | inactive | inactive
